# PubChem BioAssay (Tox21)
# Records with an inconclusive call do not appear. Entries that show only a call come without a potency. Active and inactive are the calls of the source. The call rests on the fitted dose curve; in most records, active means well fitted curve in the direction sought with a large enough effect in the repeat runs; inconclusive means weak or mixed curves; inactive means no such curve, though single readings can be large; an effect the other way counts as inactive or inconclusive.
# Experiments:
# [1] = qHTS RealTime-Glo MT Cell Viability Assay in HEK293 cells - 0 hour (AID 1224880); further: top concentration of the series differs between compounds; nearly all actives have a fitted effect of over 45% in size
# Summary of the method: (§1)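 Luminescence, which tracks viable cell number through reduction of the prosubstrate to a NanoLuc substrate, was read over continuous 37 C culture. Cells (600/well) were premixed with reagent and rested 5 h before 23 nL of compound in DMSO was pinned.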
# [2] = A CellTox Green Cytotoxicity Assay to monitor cytotoxicity in HepG2 cells - 0 hour (AID 1224882); further: nearly all actives have a fitted effect of over 35% in size; further: potency means the concentration at half of the fitted maximal effect
# Summary of the method: (§2)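 Real-time cytotoxicity: fluorescence of a cell-impermeant cyanine dye binding DNA of dead HepG2 cells, measured repeatedly (0–40 h) during compound exposure at 37 C. Cells seeded 600/well with reagent, dosed after 5 h.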
# [3] = A CellTox Green Cytotoxicity Assay to monitor cytotoxicity in HepG2 cells - 32 hour (AID 1224883); further: nearly all actives have a fitted effect of over 50% in size; further: potency means the concentration at half of the fitted maximal effect
# Summary of the method: as §2
# [4] = qHTS RealTime-Glo MT Cell Viability Assay in HepG2 cells - 16 hour (AID 1224885); further: nearly all actives have a fitted effect of over 50% in size; further: potency means the concentration at half of the fitted maximal effect
# Summary of the method: (§3)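 HepG2 cells (600/well) were dispensed with RealTime-Glo reagents, incubated 5 h at 37 °C, then treated with compounds in DMSO for up to 40 h. Nonlytic NanoLuc luminescence reflecting viable cells was read at each stated time point.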
# [5] = A CellTox Green Cytotoxicity Assay to monitor cytotoxicity in HEK293 cells - 16 hour (AID 1224888); further: nearly all actives have a fitted effect of over 35% in size; further: potency means the concentration at half of the fitted maximal effect
# Summary of the method: (§4)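 Fluorescence from a DNA-binding dye excluded by viable cells was measured repeatedly in the same HEK293 wells (600 cells/well) during continuous compound exposure at 37 C. Each assay gives one read point: 0, 8, 16, 24, 32 or 40 h.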
# [6] = A CellTox Green Cytotoxicity Assay to monitor cytotoxicity in HEK293 cells - 32 hour (AID 1224881); further: nearly all actives have a fitted effect of over 40% in size; further: potency means the concentration at half of the fitted maximal effect
# Summary of the method: as §4
# [7] = A CellTox Green Cytotoxicity Assay to monitor cytotoxicity in HEK293 cells - 8 hour (AID 1224884); further: nearly all actives have a fitted effect of over 35% in size; further: potency means the concentration at half of the fitted maximal effect
# Summary of the method: as §4
# [8] = qHTS RealTime-Glo MT Cell Viability Assay in HEK293 cells - 24 hour (AID 1224886); further: nearly all actives have a fitted effect of over 50% in size; further: potency means the concentration at half of the fitted maximal effect
# Summary of the method: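 HEK293 cells seeded with NanoLuc/prosubstrate reagent, rested 5 h at 37 C, then dosed and kept at 37 C up to 40 h. Nonlytic real-time luminescence from viable cells read at 0, 8, 16, 24, 32 and 40 h.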
# [9] = qHTS RealTime-Glo MT Cell Viability Assay in HEK293 cells - 8 hour (AID 1224887); further: nearly all actives have a fitted effect of over 50% in size; further: potency means the concentration at half of the fitted maximal effect
# Summary of the method: as §1
# [10] = qHTS RealTime-Glo MT Cell Viability Assay in HepG2 cells - 0 hour (AID 1224889); further: nearly all actives have a fitted effect of over 50% in size
# Summary of the method: as §3
SMILES,Potency [1],Potency [2],Potency [3],Potency [4],Potency [5],Potency [6],Potency [7],Potency [8],Potency [9],Potency [10]
Cc1cc(O)c(C)c(C)c1O,inactive,inactive,inactive,inactive,inactive,–,–,–,–,–
C[C@@H]1CN(CCCn2c3ccccc3c3ccccc32)C[C@H](C)N1,–,inactive,23.9 µM (active),23.9 µM (active),21.3 µM (active),23.9 µM (active),23.9 µM (active),23.9 µM (active),–,–
C(=C\c1ccccc1)/c1ccccc1,inactive,–,inactive,inactive,–,–,inactive,inactive,inactive,inactive
C=CC(=O)[O-].C=CC(=O)[O-].[Zn+2],–,inactive,inactive,inactive,inactive,inactive,inactive,inactive,inactive,–
C[C@@H](O[C@H]1OCCN(Cc2n[nH]c(=O)[nH]2)[C@H]1c1ccc(F)cc1)c1cc(C(F)(F)F)cc(C(F)(F)F)c1,inactive,–,16.9 µM (active),19 µM (active),inactive,–,inactive,16.9 µM (active),–,inactive
O[C@@H]1CO[C@H]2[C@@H]1OC[C@@H]2O,–,inactive,inactive,inactive,inactive,inactive,inactive,inactive,inactive,inactive
O=C(/C=C/c1ccccc1)OCCc1ccccc1,–,inactive,inactive,inactive,inactive,inactive,inactive,inactive,–,–
Oc1cc2c(cc1O)[C@H]1c3ccc(O)c(O)c3OC[C@@]1(O)C2,inactive,inactive,–,44.2 µM (active),49.6 µM (active),–,–,inactive,22.2 µM (active),inactive
CCCC(C(=O)OCCN(CC)CC)(c1ccccc1)c1ccccc1,inactive,inactive,–,–,inactive,–,inactive,21.3 µM (active),–,inactive
CCC(=O)C1CC(C(C)C)CC=C1C (configuration not stated),–,inactive,inactive,inactive,inactive,inactive,inactive,inactive,inactive,inactive
CC1(CN2CCC(n3c(=O)[nH]c4ccccc43)CC2)OCc2ccccc2-n2cccc21 (configuration not stated),inactive,inactive,–,–,inactive,–,inactive,19 µM (active),–,inactive
CCCCN(CCCC)C(C(N)=O)c1ccc(OC)cc1 (configuration not stated),–,inactive,inactive,inactive,inactive,inactive,inactive,inactive,inactive,inactive
CN(C(=O)CN(CCO)CC(=O)N(C)C(C)(C)Cc1ccccc1)C(C)(C)Cc1ccccc1,inactive,–,23.9 µM (active),–,–,–,–,19 µM (active),–,–
Cc1cc(O)ccc1O,inactive,inactive,inactive,inactive,–,–,inactive,–,–,inactive
c1cc(N(CC2CO2)CC2CO2)ccc1Cc1ccc(N(CC2CO2)CC2CO2)cc1 (configuration not stated),inactive,inactive,–,–,inactive,–,inactive,43.6 µM (active),–,inactive
C=Cc1ccc(S(=O)(=O)O)cc1,inactive,49 µM (active),54.9 µM (active),inactive,–,–,–,inactive,–,inactive
CO/N=C(/C(=O)N[C@@H]1C(=O)N2C(C(=O)O)=C(COC(N)=O)CS[C@H]12)c1ccco1,–,inactive,inactive,inactive,inactive,inactive,inactive,inactive,inactive,inactive
CC(C)COCC(CN(Cc1ccccc1)c1ccccc1)N1CCCC1 (configuration not stated),–,inactive,21.3 µM (active),21.3 µM (active),23.9 µM (active),23.9 µM (active),21.3 µM (active),15.1 µM (active),15.1 µM (active),inactive
CC[N+](CC)(CCNC(=O)C(=O)NCC[N+](CC)(CC)Cc1ccccc1Cl)Cc1ccccc1Cl,–,inactive,inactive,inactive,inactive,inactive,inactive,inactive,inactive,inactive
COc1ccccc1N1CCN(CCCCNC(=O)c2ccc(-c3ccc(C(C)=O)cc3)cc2)CC1,inactive,inactive,–,inactive,inactive,–,inactive,1.69 µM (active),–,–

SMILES,Potency [1],Potency [2],Potency [3],Potency [4],Potency [5],Potency [6],Potency [7],Potency [8],Potency [9],Potency [10]
O=c1cc(-c2ccccc2)oc2ccc3ccccc3c12,inactive,inactive,21.9 µM (active),inactive,–,–,–,inactive,–,inactive
CCCCCCCCCI,–,inactive,inactive,inactive,inactive,inactive,inactive,inactive,inactive,–
O=C1c2ccccc2C(=O)N1CCc1noc(-c2ccc(CN3CCCCCC3)s2)n1,inactive,35.7 µM (active),35.7 µM (active),–,–,–,35.7 µM (active),35.7 µM (active),–,inactive
CCCCCCCCC(CCCCCC)C(=O)O (configuration not stated),–,inactive,61.6 µM (active),inactive,inactive,inactive,inactive,inactive,inactive,inactive
Cc1cc2c(OCC(CNC(C)(C)C)OC(=O)c3ccccc3)cccc2[nH]1 (configuration not stated),inactive,inactive,–,inactive,inactive,–,inactive,–,inactive,inactive
CC=C(Cl)Cl,inactive,–,inactive,inactive,–,–,–,inactive,inactive,inactive
C[C@]1(Cn2ccnn2)[C@H](C(=O)O)N2C(=O)C[C@H]2S1(=O)=O,–,inactive,inactive,inactive,inactive,inactive,inactive,inactive,inactive,inactive
CCCCCCCC/C=C\CCCCCCCCO,–,inactive,inactive,inactive,inactive,inactive,inactive,inactive,inactive,–
CN1C[C@H](C(=O)N[C@]2(C)O[C@@]3(O)[C@@H]4CCCN4C(=O)[C@H](Cc4ccccc4)N3C2=O)C[C@@H]2c3cccc4[nH]cc(c34)C[C@H]21,inactive,inactive,–,–,inactive,–,inactive,21.3 µM (active),23.9 µM (active),inactive
Nc1ncnc2c1ncn2[C@H]1CC[C@@H](CO)O1,–,inactive,inactive,inactive,–,inactive,inactive,inactive,inactive,inactive
CCOC(=O)c1ccc(OCCN2C[C@H](O)[C@@H](O)[C@H](O)[C@H]2CO)cc1,–,inactive,inactive,inactive,–,inactive,inactive,inactive,inactive,inactive
CC(C)c1nc(CN(C)C(=O)N[C@H](C(=O)N[C@@H](Cc2ccccc2)C[C@H](O)[C@H](Cc2ccccc2)NC(=O)OCc2cncs2)C(C)C)cs1,inactive,inactive,–,inactive,inactive,–,inactive,21.3 µM (active),–,inactive
c1csc(SSc2cccs2)c1,inactive,inactive,–,–,inactive,–,inactive,–,–,–
Cc1ccco1,–,inactive,inactive,inactive,–,inactive,inactive,inactive,inactive,inactive
Brc1cc2ccccc2c2ccccc12,inactive,inactive,inactive,inactive,inactive,–,inactive,–,–,inactive
Clc1cc(Cl)nc(Cl)n1,–,inactive,inactive,inactive,inactive,inactive,inactive,inactive,inactive,–
CCC(=O)OC,–,inactive,inactive,inactive,inactive,inactive,inactive,inactive,inactive,–
C[C@H]1c2cccc(O)c2C(O)=C2C(=O)[C@]3(O)C(O)=C(C(N)=O)C(=O)[C@@H](N(C)C)[C@@H]3[C@@H](O)[C@@H]21,–,inactive,inactive,inactive,inactive,inactive,inactive,inactive,inactive,inactive
CC1(C)O[C@@H]2C[C@H]3[C@@H]4C[C@H](F)C5=CC(=O)C=C[C@]5(C)[C@H]4[C@@H](O)C[C@]3(C)[C@]2(C(=O)CO)O1,–,inactive,inactive,inactive,inactive,inactive,inactive,inactive,inactive,–
